# Test results taken from PubChem BioAssay (NCATS).
# Where “and” joins values, the source holds several entries; their conditions need not be identical. Equal values may be shown once. Records with an inconclusive call do not appear. Calls of active or inactive are those of the source. Unless noted, calls come from the whole dose curve; as a rule, active = well fitted curve in the direction sought with a large enough effect; inconclusive = small, poorly fitted or top-dose-only effect, or another doubt; inactive = no such curve, though single readings can be large; an effect the other way counts as inactive or inconclusive.
# Columns and labels:
# [1] = target: Catechol O-methyltransferase (Homo sapiens) (UniProt P21964); experiment: Confirmatory Screen for Target Class Profiling of Small Molecule Inhibitors of Methyltransferases (AID 1745852; calls by dose curve; note: potency is the fitted concentration of half-maximal effect; for activity change, negative = inhibition: % is set by controls: 0 for no effect and ±100 for the full control effect); settings: MTase-Glo luminescence, SAH detection, recombinant enzyme; measured here: COMT max response; stronger effect = lower value
# Sequence of Catechol O-methyltransferase (Homo sapiens) (P21964 whole entry, looked up): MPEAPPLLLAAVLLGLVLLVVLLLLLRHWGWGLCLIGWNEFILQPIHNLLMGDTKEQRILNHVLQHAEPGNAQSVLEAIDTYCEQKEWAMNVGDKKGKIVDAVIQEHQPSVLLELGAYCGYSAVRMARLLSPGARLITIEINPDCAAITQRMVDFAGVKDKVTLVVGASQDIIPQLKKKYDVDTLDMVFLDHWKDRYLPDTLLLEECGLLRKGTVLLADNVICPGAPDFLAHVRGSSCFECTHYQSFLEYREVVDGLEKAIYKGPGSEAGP
# [2] = target: Guanidinoacetate N-methyltransferase (Homo sapiens) (UniProt Q14353); experiment: as above; settings: MTase-Glo luminescence, SAH detection, recombinant enzyme; activity change, negative = inhibition: at 57.3 µM (top of the series) unless noted; series mostly up to 57.3 µM
# [3] = target: Nicotinamide N-methyltransferase (Homo sapiens) (UniProt P40261); experiment: as above; settings: MTase-Glo luminescence, SAH detection, recombinant enzyme; measured here: NNMT max response; stronger effect = lower value
# Sequence of Nicotinamide N-methyltransferase (Homo sapiens) (P40261 whole entry, looked up): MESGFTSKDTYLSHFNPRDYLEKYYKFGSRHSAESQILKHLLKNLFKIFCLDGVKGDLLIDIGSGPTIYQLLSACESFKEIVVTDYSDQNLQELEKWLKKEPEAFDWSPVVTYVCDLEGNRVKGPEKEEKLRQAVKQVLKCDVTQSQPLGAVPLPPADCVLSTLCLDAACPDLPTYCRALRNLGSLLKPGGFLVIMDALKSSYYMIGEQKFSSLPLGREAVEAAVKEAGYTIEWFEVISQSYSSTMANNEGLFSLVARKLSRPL
# [4] = target: Phenylethanolamine N-methyltransferase (Homo sapiens) (UniProt P11086); experiment: as above; settings: MTase-Glo luminescence, SAH detection, recombinant enzyme; measured here: PNMT max response; stronger effect = lower value
# Sequence of Phenylethanolamine N-methyltransferase (Homo sapiens) (P11086 whole entry, looked up): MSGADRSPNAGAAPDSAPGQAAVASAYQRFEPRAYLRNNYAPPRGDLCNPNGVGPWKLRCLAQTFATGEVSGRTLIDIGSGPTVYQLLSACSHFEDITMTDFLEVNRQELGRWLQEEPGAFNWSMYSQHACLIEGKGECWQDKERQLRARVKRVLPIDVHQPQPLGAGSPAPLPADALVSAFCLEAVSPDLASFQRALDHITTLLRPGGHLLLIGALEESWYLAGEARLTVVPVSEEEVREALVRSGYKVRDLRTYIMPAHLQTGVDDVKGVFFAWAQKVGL
# [5] = target: Rap guanine nucleotide exchange factor 4 (Homo sapiens) (UniProt Q8WZA2); experiment: Confirmatory qHTS for agonist of cAMP-regulated guanine nucleotide exchange factor 4 (EPAC2) (AID 1645884); settings: EPAC2 GEF activity, Rap1B-BODIPY-GDP fluorescence, percent relative to cAMP agonist control; series mostly up to 154 µM;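 note: nucleotide exchange releases bodipy-GDP from Rap1 and this lowers its fluorescence; % is set by controls: 0 for no effect and ±100 for the full control effect; nearly all actives have a fitted effect of over 65% in size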
# Sequence of Rap guanine nucleotide exchange factor 4 (Homo sapiens) (Q8WZA2 whole entry, looked up): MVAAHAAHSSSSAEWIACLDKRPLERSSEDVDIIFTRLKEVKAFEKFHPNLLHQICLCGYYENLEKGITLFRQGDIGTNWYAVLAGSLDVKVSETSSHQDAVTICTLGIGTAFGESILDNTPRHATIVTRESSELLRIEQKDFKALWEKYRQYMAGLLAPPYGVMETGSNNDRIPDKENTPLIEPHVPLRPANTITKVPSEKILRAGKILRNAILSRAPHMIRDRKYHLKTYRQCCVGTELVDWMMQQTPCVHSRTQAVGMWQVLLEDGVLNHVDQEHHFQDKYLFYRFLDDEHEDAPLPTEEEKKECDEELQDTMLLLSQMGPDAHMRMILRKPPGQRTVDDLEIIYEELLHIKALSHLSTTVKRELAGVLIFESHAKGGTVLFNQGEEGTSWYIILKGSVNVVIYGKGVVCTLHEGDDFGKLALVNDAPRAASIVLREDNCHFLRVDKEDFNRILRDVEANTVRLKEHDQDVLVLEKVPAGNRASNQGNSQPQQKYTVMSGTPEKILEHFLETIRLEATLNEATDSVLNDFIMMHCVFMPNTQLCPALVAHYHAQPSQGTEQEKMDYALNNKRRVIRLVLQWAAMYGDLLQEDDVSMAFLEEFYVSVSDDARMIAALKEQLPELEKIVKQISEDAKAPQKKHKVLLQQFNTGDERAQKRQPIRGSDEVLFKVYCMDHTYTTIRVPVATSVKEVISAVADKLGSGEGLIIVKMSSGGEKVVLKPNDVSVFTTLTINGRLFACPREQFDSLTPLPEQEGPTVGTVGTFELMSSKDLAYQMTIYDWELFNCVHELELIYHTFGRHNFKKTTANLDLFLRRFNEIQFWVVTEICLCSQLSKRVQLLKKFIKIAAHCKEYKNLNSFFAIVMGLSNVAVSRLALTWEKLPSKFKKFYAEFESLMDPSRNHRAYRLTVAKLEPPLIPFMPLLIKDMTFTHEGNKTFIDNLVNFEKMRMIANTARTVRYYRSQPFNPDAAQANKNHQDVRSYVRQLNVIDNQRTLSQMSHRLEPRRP
# [6] = target: Rap guanine nucleotide exchange factor 4 (Homo sapiens) (UniProt Q8WZA2); experiment: Confirmatory qHTS for antagonist of cAMP-regulated guanine nucleotide exchange factor 4 (EPAC2) (AID 1645885); settings: EPAC2 Rap1B-BODIPY-GDP exchange fluorescence, biochemical; series mostly up to 114 µM; note: nearly all actives have a fitted effect of over 25% in size; note: potency is the fitted concentration of half-maximal effect
# [7] = target: Rap guanine nucleotide exchange factor 3 (Homo sapiens) (UniProt O95398); experiment: Counterscreen qHTS for antagonist of cAMP-regulated guanine nucleotide exchange factor 3 (EPAC1) (AID 1645888); settings: Rap1B-BODIPY-GDP nucleotide exchange, fluorescence; series mostly up to 154 µM;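 note: fluorescence loss as bound BODIPY-GDP is released from Rap1B; % of control where 0% means no effect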
# Sequence of Rap guanine nucleotide exchange factor 3 (Homo sapiens) (O95398 whole entry, looked up): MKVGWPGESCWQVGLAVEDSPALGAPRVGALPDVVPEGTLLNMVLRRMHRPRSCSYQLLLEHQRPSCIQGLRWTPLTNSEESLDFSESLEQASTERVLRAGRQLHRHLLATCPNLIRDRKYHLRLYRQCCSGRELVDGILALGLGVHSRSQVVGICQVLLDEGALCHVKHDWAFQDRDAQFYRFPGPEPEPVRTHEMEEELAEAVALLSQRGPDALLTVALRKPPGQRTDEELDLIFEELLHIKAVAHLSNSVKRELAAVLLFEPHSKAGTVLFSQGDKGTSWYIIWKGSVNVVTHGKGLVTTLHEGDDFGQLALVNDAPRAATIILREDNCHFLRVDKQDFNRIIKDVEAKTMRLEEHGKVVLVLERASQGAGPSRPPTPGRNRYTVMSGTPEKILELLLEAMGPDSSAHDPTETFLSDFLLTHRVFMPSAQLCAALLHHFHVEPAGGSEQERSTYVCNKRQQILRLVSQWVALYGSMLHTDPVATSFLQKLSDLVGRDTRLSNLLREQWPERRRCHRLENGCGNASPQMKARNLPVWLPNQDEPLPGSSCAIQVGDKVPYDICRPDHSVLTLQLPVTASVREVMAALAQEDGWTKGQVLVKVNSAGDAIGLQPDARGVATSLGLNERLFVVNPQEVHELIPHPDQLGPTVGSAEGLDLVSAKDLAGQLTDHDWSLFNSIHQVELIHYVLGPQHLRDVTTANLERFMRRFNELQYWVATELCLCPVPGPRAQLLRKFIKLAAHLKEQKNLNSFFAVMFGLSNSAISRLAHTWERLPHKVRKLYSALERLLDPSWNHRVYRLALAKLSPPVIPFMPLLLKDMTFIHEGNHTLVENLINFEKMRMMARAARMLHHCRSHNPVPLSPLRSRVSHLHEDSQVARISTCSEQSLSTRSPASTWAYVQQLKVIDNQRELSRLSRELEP
# Method in brief: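 Rap1B–BODIPY-GDP (250 nM) with 50 uM GDP; compounds pin-transferred to 9.74 nM–152 uM final (activator) or from 7.32 nM upwards (inhibitor). Fluorescence Ex/Em 480/540 nm read at 5 and 30 min, then after adding cAMP or buffer, at room temperature.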
# [8] = NCATS anti-infectives library activity on HEK293 viability as a counter-qHTS vs the C. elegans viability qHTS (AID 1745854); settings: HEK293 viability counter-screen; series mostly up to 41.8 µM;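 note: HEK293 cells exposed to compounds for 24 hr before the viability read; % is set by controls: 0 for no effect and ±100 for the full control effect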
# Method in brief: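 Compound titrations (final up to 41.7 uM) were incubated with HEK293 cells for 24 hr at 37C under 5% CO2. Viable cells were quantified with CellTiter-Glo after 10 min at ambient temperature.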
compound,measurement,setting,value
CC(C)N(C[C@H]1O[C@@H](n2cnc3c(N)ncnc32)[C@H](O)[C@@H]1O)C1CC(CCc2nc3ccc(C(C)(C)C)cc3[nH]2)C1 (some centres not stated),activity,[1],-14.6% and -12.5%
same,Potency,[2],30.4 µM (active)
same,"activity change, negative = inhibition",[2],-3.18%
same,activity,[3],-85.8% and -82.8%
same,activity,[4],-90.9% and -89.3%
COc1cc(C(O)C(CO)Oc2ccc(CCCO[C@@H]3O[C@@H](C)[C@H](O)[C@@H](O)[C@H]3O)cc2OC)ccc1O (some centres not stated),activity,[1],-72.8%
same,"activity change, negative = inhibition",[2],-3.44% [at 29.8 µM]
same,activity,[3],-3.89%
same,activity,[4],-4.24%
C=C1[C@H]2[C@H](O[C@@H]3O[C@H](COC(=O)/C=C/c4cc(OC)c(O)c(OC)c4)[C@@H](O)[C@H](O)[C@H]3O)OC=C(C(=O)O)[C@H]2C[C@@H]1O,activity,[1],-50.9%
same,"activity change, negative = inhibition",[2],0% [at 19.1 µM]
same,activity,[3],0%
same,activity,[4],5.16%
C/C=C(\C)C(=O)O[C@H]1[C@@H](O[C@]2(COC(=O)CC(C)C)O[C@H](COC(=O)C(C)C)[C@@H](OC(C)=O)[C@@H]2O)O[C@H](COC(C)=O)[C@@H](O)[C@@H]1O,activity,[1],-75.6%
same,"activity change, negative = inhibition",[2],0% [at 19.1 µM]
same,activity,[3],2.56%
same,activity,[4],-1.49%
O=C(O)CCc1cccc(O[C@@H]2O[C@H](CO)[C@@H](O)[C@H](O)[C@H]2O)c1O,activity,[1],-71.6%
same,"activity change, negative = inhibition",[2],0.429%
same,activity,[3],0.392%
same,activity,[4],-5.98%
CC1(C)CC[C@]2(C(=O)O[C@@H]3O[C@H](CO)[C@@H](O)[C@H](O)[C@H]3O)CC[C@]3(C)C(=CCC4[C@@]5(C)C[C@@H](O)[C@H](O)[C@@](C)(CO)C5CC[C@]43C)C2C1 (some centres not stated),activity,[1],-71.4%
same,"activity change, negative = inhibition",[2],-8.61% [at 19.1 µM]
same,activity,[3],-8.27%
same,activity,[4],-4.38%
COc1cc(/C=C/C(=O)O[C@H]2[C@H](OC(=O)/C=C/c3cc(OC)c(O)c(OC)c3)O[C@H](CO[C@@H]3O[C@H](CO)[C@@H](O)[C@H](O)[C@H]3O)[C@@H](O)[C@@H]2O)ccc1O,activity,[1],-52.5%
same,"activity change, negative = inhibition",[2],0.645% [at 19.1 µM]
same,activity,[3],-4.49%
same,activity,[4],-4.24%
CC(C)(C)NC(=O)[C@@H]1C[C@@H]2CCCC[C@@H]2CN1C[C@@H](O)[C@H](Cc1ccccc1)NC(=O)[C@H](CC(N)=O)NC(=O)c1ccc2ccccc2n1,outcome,[5],inactive
same,Potency,[6],inactive
same,outcome,[7],inactive
COc1cc(N2CCC(O)CC2)ccc1Nc1cc(Nc2ccccc2S(=O)(=O)C(C)C)c2cc[nH]c2n1,activity,[1],2.25%
same,"activity change, negative = inhibition",[2],0%
same,activity,[3],-6.54%
same,activity,[4],0.382%
COc1cc(C2Oc3c(OC)cc(/C=C/C(=O)OC[C@H]4O[C@@H](OC(C)(C)C(=O)O)[C@H](O)[C@@H](O)[C@@H]4O)cc3C2CO)ccc1O (some centres not stated),activity,[1],-69.3%
same,"activity change, negative = inhibition",[2],-2.88% [at 19.1 µM]
same,activity,[3],-0.56%
same,activity,[4],-7.93%
CCCCC(CC)COC(=O)CC(C(=O)OCC(CC)CCCC)S(=O)(=O)O (configuration not stated),outcome,[5],inactive
same,Potency,[6],39.3 µM (active) and 31.2 µM (active)
same,outcome,[8],inactive
C=C1C(O[C@@H]2O[C@H](CO)[C@@H](O)[C@H](O)[C@@H]2O)CC2C(C)(C)C(O)CCC2(C)C1CC/C(C)=C\CO (some centres not stated),activity,[1],-63.2%
same,"activity change, negative = inhibition",[2],0% [at 29.8 µM]
same,activity,[3],3.48%
same,activity,[4],0.548%
CC1(CO)CC[C@]2(C(=O)O[C@@H]3O[C@H](CO)[C@@H](O)[C@H](O)[C@H]3O)CC[C@]3(C)C(=CCC4[C@@]5(C)C[C@H](O)[C@H](O[C@@H]6OC[C@@H](O)[C@H](O)[C@H]6O)[C@@](C)(CO)C5CC[C@]43C)C2C1 (some centres not stated),activity,[1],-56.9%
same,"activity change, negative = inhibition",[2],0.83% [at 19.1 µM]
same,activity,[3],2.23%
same,activity,[4],2.01%
CC1(C)CC[C@]2(C(=O)O[C@@H]3O[C@H](CO)[C@@H](O)[C@H](O)[C@H]3O)CC[C@]3(C)C(=CCC4[C@@]5(C)C[C@@H](O)[C@H](O)C(CO)(CO)C5CC[C@]43C)C2[C@@H]1O (some centres not stated),activity,[1],-77.5%
same,"activity change, negative = inhibition",[2],0% [at 19.1 µM]
same,activity,[3],0%
same,activity,[4],4.05%
CC1CC(O)C2(C)C(C(=O)O)=CCCC2C1(C)CCc1ccoc1 (configuration not stated),activity,[1],-89.3%
same,"activity change, negative = inhibition",[2],2.37%
same,activity,[3],2.05%
same,activity,[4],2.03%
CC(C)(O)/C=C1/C(=O)C(C)(C)C(=O)C(C)(C)C1(O)O[C@@H]1O[C@H](COC(=O)c2cc(O)c(O)c(O)c2)[C@@H](O)[C@H](O)[C@H]1O (some centres not stated),activity,[1],-56.9%
same,"activity change, negative = inhibition",[2],-2.31% [at 19.1 µM]
same,activity,[3],-1.53%
same,activity,[4],-0.785%
CC1=CC(=O)C2C(C)(C)CCCC2(C)C12CCC1(COC(=O)C1)O2 (configuration not stated),activity,[1],-85.5%
same,"activity change, negative = inhibition",[2],2.41%
same,activity,[3],-1.78%
same,activity,[4],3.04%
CNC1CCN(C(Cc2cccc(-c3ccncc3)c2)C(=O)c2sc3c(F)ccc(F)c3c2Cl)CC1 (configuration not stated),activity,[1],-12.3%
same,Potency,[2],48.2 µM (active)
same,activity,[3],-78%
same,activity,[4],-11.9%
COC(=O)C1=COC(OC2OC(CO)C(O)C(O)C2O)C2C1CC(OC(=O)C(O)CC(=O)O)C2C (configuration not stated),activity,[1],-63.4%
same,"activity change, negative = inhibition",[2],1.08% [at 29.8 µM]
same,activity,[3],1.84%
same,activity,[4],1.07%
OC1COC(OCC2OC(OCCc3ccccc3)C(O)C(O)C2O)C(O)C1O (configuration not stated),activity,[1],-64.8%
same,"activity change, negative = inhibition",[2],0% [at 29.8 µM]
same,activity,[3],0%
same,activity,[4],0%
Cc1ccc2c(c1)C=Cc1cc(C)ccc1C2c1cn(Cc2ccc(C(=O)Nc3nn[nH]n3)o2)c(=O)[nH]c1=S,activity,[1],-11%
same,"activity change, negative = inhibition",[2],-0.0663%
same,activity,[3],-18.9%
same,activity,[4],-2.77%
COc1cc2c(Nc3ccc(Cl)c(Cl)c3F)ncnc2cc1OCC1C[C@@H]2CN(C)C[C@@H]2C1 (some centres not stated),activity,[1],-81.3%
same,Potency,[2],24.1 µM (active)
same,activity,[3],-73.4%
same,activity,[4],-80.2%
CCN(c1cc(C#CCN2CCOCC2)cc(C(=O)NCc2c(C)cc(C)[nH]c2=O)c1C)C1CCC(N(C)CCOC)CC1 (configuration not stated),activity,[1],15%
same,"activity change, negative = inhibition",[2],3.71%
same,activity,[3],-20.4%
same,activity,[4],4.61%
OC[C@H]1O[C@@H](Oc2ccc(O)c3cccc(O)c23)[C@H](O)[C@@H](O)[C@@H]1O,activity,[1],-82.3%
same,Potency,[2],16.8 µM (active)
same,activity,[3],-18.4%
same,activity,[4],-70.9%
C[C@@H]1O[C@@H](O[C@H]2[C@H](OC(=O)C34CCC(C)(C)CC3C3=CCC5C6(C)CC(O)C(O[C@@H]7O[C@H](CO)[C@@H](O)[C@H](O)[C@H]7O)C(C)(C(=O)O)C6CCC5(C)C3(CO)CC4)O[C@H](C)[C@H](O)[C@@H]2O)[C@H](O)[C@H](O)[C@H]1O[C@@H]1OC[C@@H](O)[C@H](O)[C@H]1O (some centres not stated),activity,[1],-46%
same,"activity change, negative = inhibition",[2],-4.58% [at 19.1 µM]
same,activity,[3],-3.41%
same,activity,[4],-2.81%
CN1CCC(c2c[nH]c3ccc(NC(=O)c4ccc(F)cc4)cc23)CC1,activity,[1],-8.83%
same,"activity change, negative = inhibition",[2],-10.4%
same,activity,[3],-3.82%
same,activity,[4],-4.53%
CC(Cc1ccc(O)c(O)c1)C(C)Cc1ccc(O)c(O)c1 (configuration not stated),outcome,[5],inactive
same,Potency,[6],55.5 µM (active)
C=Cc1cc(O)cc2nc(-c3ccc(O)c(F)c3)oc12,activity,[1],-54.6%
same,Potency,[2],30.4 µM (active)
same,activity,[3],-36%
same,activity,[4],-50.4%
CC1(C)O[C@@]2(C)CC[C@@H]1C[C@@H]2OC1OC(CO)C(O)C(O)C1O (some centres not stated),activity,[1],-67.5%
same,"activity change, negative = inhibition",[2],2.82%
same,activity,[3],4.92%
same,activity,[4],0.858%
CCOc1ccc(-c2ccc(Cn3c(CC(C)(C)C(=O)O)c(SC(C)(C)C)c4cc(OCc5ccc(C)cn5)ccc43)cc2)cn1,activity,[1],-2.5% and 0.78%
same,Potency,[2],inactive
same,"activity change, negative = inhibition",[2],-0.671%
same,activity,[3],-21.6% and -9.46%
same,activity,[4],-31.2% and -7.43%
COCCN(C)Cc1ccc2nc3sc(C(=O)N(C)C4CCCCC4)cn3c2c1,activity,[1],-4.7%
same,"activity change, negative = inhibition",[2],0%
same,activity,[3],1.46%
same,activity,[4],-2.94%
